# Source: PubChem BioAssay
# This is one part of a sample in which hits are shown more often than they occur.
# PKM2 inhibitor: PKM2 (human) enzyme inhibition; purified PKM2, ATP generation, Kinase-Glo luminescence; Potency, µM (highest dose often 57.5 µM), inactives show at the highest dose activity change, negative = inhibition, hits mostly inhibitors; 260,000 tested, 0.058% active; active = well fitted inhibition curve with a large enough effect; also: nearly all actives have a fitted effect of over 60% in size
# Target sequence (P14618 whole entry, looked up): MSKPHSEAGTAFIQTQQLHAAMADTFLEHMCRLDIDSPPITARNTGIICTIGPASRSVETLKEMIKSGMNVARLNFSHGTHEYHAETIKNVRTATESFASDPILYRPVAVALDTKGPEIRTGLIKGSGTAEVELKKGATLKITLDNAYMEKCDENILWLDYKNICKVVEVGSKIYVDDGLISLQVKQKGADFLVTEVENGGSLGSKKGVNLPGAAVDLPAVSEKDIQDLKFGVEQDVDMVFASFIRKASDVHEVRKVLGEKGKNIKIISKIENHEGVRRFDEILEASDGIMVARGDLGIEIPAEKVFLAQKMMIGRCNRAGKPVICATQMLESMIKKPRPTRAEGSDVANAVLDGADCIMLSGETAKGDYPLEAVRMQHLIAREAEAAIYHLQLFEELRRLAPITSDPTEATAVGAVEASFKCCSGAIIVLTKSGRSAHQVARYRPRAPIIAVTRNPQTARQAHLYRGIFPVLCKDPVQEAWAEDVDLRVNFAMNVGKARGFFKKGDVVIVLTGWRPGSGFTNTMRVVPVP
#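 Enzyme run at intermediate activity with final 0.1 mM ADP, 0.5 mM PEP (50 mM imidazole pH7.2, 50 mM KCl, 7 mM MgCl2), incubated 1 h at r.t. ATP formed read by Kinase-Glo luminescence, normalized to no-enzyme (full inhibition) and uninhibited wells.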
# * = called active by the depositor; [ ] = dose if it differs, or a comment. Potency is read from the fitted curve at half-maximal effect.
SMILES,PKM2 inhibitor
COc1ccc(C(=O)NNC(=O)c2ccccn2)cc1,3.5µM*
O=C(NC1CC1)C1=C[C@@H](c2csc3ccccc23)C[C@@H](OCc2ccc(CO)cc2)O1,60%
Cc1occc1C(=O)N/N=C/c1ccc(N(C)C)cc1,14µM*
CCN1/C(=C/c2ccc3ccccc3[n+]2CC)C=Cc2ccccc21,14µM*
COc1ccc(/C(N)=N/OC(=O)c2ccco2)cc1,18µM*
O=C(NCc1cccs1)C1CCN(S(=O)(=O)c2ccccc2F)CC1,116%
CN(C)c1ccc(CNS(=O)(=O)c2ccc3c(c2)C(C)(C)C(=O)N3C)cc1,49%
O=C(/C=C/c1ccc(O)c(O)c1)O[C@H](Cc1ccc(O)c(O)c1)C(=O)O,37%
COc1cccc(CSc2nc3ccncc3[nH]2)c1,14µM*
Cc1ccc(C(=O)CCC(=O)N2CCN(C(=O)c3ccco3)CC2)cc1,61%
CNc1nc(-c2ccccc2)[n+](-c2ccc(C)cc2)s1,10µM*
Nc1c(S(=O)(=O)c2cccc(Cl)c2)c2nc3ccccc3nc2n1/N=C/c1ccc(O)c(O)c1,36%
FC(F)(F)c1ccccc1NC(=S)NC1CCN(Cc2ccccc2)CC1,30%
O=C(Nc1ccc(-c2ccc3nncn3n2)cc1)c1ccc(Br)o1,60%
COc1ccc(S(=O)(=O)NCc2c(-c3ccccc3)noc2C)c(OC)c1,78%
NS(=O)(=O)c1c(Sc2ccccc2C(=O)O)ccc2ccccc12,4%
O=C(O)/C=C/C(=O)Nc1ccccc1SC(F)(F)F,52%
NC(=O)COC(=O)/C=C/c1cccc(Br)c1,56%
N/C(CS(=O)(=O)c1ccccn1)=N\OC(=O)c1ccccc1Cl,38%
COC(=O)c1ccc(NC(=O)c2cc[n+](Cc3ccccc3)cc2)cc1,-2%
Cc1nc(-c2ccc(S(=O)(=O)NCc3ccccn3)s2)cs1,45%
Cc1ccc(/C(N)=N/OC(=O)Cc2cccc3ccccc23)cc1,61%
c1cc(-c2nnc(-c3ccncc3)o2)ccn1,72%
Cc1ccc(S(=O)(=O)Nc2ccccc2CNC2CCCCC2)cc1,45%
CNS(=O)(=O)c1ccc(NCC2COc3ccccc3O2)c([N+](=O)[O-])c1 (configuration not stated),43%
SMILES,PKM2 inhibitor
O=C(Cn1nnc(-c2ccc3c(c2)OCO3)n1)NCc1ccccc1,85%
CCc1ccccc1N1C(=O)C(Cl)=C(N2CCOCC2)C1=O,31%
O=C(CN(CCc1ccccc1)S(=O)(=O)c1ccc(Br)cc1)N/N=C/c1ccccc1C(=O)O,-6%
COc1ccc(OCC(=O)N2CCN(S(=O)(=O)c3ccccc3[N+](=O)[O-])CC2)cc1,140%
Cc1ccc(CNC(=O)[C@H](C)[C@H]2C[C@]2(C)[C@H](NC(=O)OCc2ccccc2)c2ccccc2)o1,43%
Cc1cc(NC(=O)C2CCCCC2)ncc1NC(=O)c1ccccn1,52%
CC(=O)Nc1cccn(Cc2c(Cl)cccc2Cl)c1=O,36%
COc1cc2cc(C#N)c(SCC(=O)Nc3cc(C)on3)nc2cc1OC,64%
COc1cccc(Cn2nc(C(=O)O)c3ccccc3c2=O)c1,38%
COc1ccccc1C(=O)Nc1nc2ccccc2[nH]1,16µM*
O=C(CNC(=O)c1ccc(Br)o1)OCC(=O)c1cccc([N+](=O)[O-])c1,59%
CCOc1ccc(C(=O)Nc2cc(C)ccn2)cc1,14µM*
NC(=O)c1ccccc1N/C=C/C(=O)c1ccccc1,11µM*
COc1ccc(N2Cc3ccccc3C2=O)cc1,14µM*
COc1ccc(-c2ccc(SC)nn2)cc1,10µM*
Clc1ccc(C2=NNC(=NCc3ccc4c(c3)OCO4)SC2)cc1,59%
COc1ccc(NC(=O)c2ccc(NC(=O)CSc3nccc(=O)[nH]3)cc2)cc1,32%
COc1ccc(S(=O)(=O)N(C(C)=O)c2ccc(OC(C)=O)c3ccccc23)cc1[N+](=O)[O-],38%
CC1C/C(=C/c2ccccn2)C(=O)/C(=C/c2ccccn2)C1 (configuration not stated),41%
S=C(NC1CCCC1)N1CCN(C/C=C/c2ccccc2)CC1,0%
N/C(=N/OC(=O)c1ccccc1F)c1nonc1N,16µM*
Cc1ccc(N2C(=O)c3ccccc3C2O)nc1 (configuration not stated),11µM*
Cc1ccc(-c2nc3cnccn3c2Nc2ccc3c(c2)OCO3)o1,66%
Cc1ccnc(NS(=O)(=O)c2ccc3c(c2)CCO3)c1,42%
CSc1sc(C(=O)NN)c2c1C1(CCC2)SCCS1,36%
SMILES,PKM2 inhibitor
Oc1cc2c(cc1CN1CCc3ccccc3C1)OCO2,32%
Cc1ccc2nc(-c3ccccn3)[nH]c2c1,16µM*
CC(=O)Oc1ccc(C(=O)Nc2cccc(C(=O)c3cccc(NC(=O)c4ccc(OC(C)=O)cc4)c3)c2)cc1,32%
CCS(=O)(=O)N1CCN(S(=O)(=O)c2ccc3c(c2)OCCO3)CC1,62%
COc1cccc(C(=O)O/N=C(\N)c2ccccn2)c1,8.9µM*
Cc1cc(C)c2c(N)c(-c3nc4ccccc4[nH]3)sc2n1,55%
O=C(CSc1nc2ccccc2n1Cc1ccccc1Cl)N/N=C/c1ccccc1C(=O)O,73%
N#Cc1ccccc1Cn1cc(/C=C/[N+](=O)[O-])c2ccccc21,39%
COc1c(O)c(O)cc2c1oc1c3ccccc3oc(=O)c21,39%
CCOc1ccc(-c2ccc(SC)nn2)cc1,3.2µM*
CCOC(=O)C1CCN(c2nc(N)c3c(N)nc(SCC(=O)O)cc3c2C#N)CC1,66%
CN1C(=O)c2cccc3c(S(=O)(=O)Nc4ccccc4F)ccc1c23,79%
O=C(Nc1ccc2oc(-c3ccccc3F)nc2c1)c1ccc2c(c1)OCCO2,5%
Cc1cc(NC(=O)CSc2nc3c(cc2C#N)CCCC3)no1,23%
Cc1cccc(NS(=O)(=O)c2cc3c(cc2C)n(C)c(=O)c(=O)n3C)c1,85%
CC(=O)CCc1c(C)nc2ccc(C)cc2c1Cl,78%
Cc1ccc2c(c1)C(N1CCCC1=O)CC(c1ccco1)N2 (configuration not stated),14µM*
Cc1ccc(CN(C)C(=O)c2ccc3c(c2)NC(=O)CS3)o1,58%
Cc1nc2ccc(S(=O)(=O)NCC(=O)N(C)Cc3ccco3)cc2s1,35%
COc1cccc(CNC(=O)CCC2CCCN(C(=O)c3ccc(OC)o3)C2)c1 (configuration not stated),62%
Cc1ccc(CNC(=O)Cn2ccc3cc(S(=O)(=O)N4CCCC4)ccc32)o1,75%
Cc1cccc(-n2nnnc2SCC(=O)Nc2cccc(S(N)(=O)=O)c2)c1,64%
CC(=O)c1c(C)[nH]c(C(=O)N(C)C(c2ccccc2)c2ccccc2)c1C,54%
Cn1cccc1/C=N/N1CCN(Cc2cccc3ccccc23)CC1,47%
CCOc1ccc2nc(SCC(=O)Nc3cc(C)on3)c(C)cc2c1,53%
SMILES,PKM2 inhibitor
COc1ccc(S(=O)(=O)Nc2nc3c(s2)CCCC3)cc1,90%
Cn1c(Cn2cnc3ccccc32)nc2ccccc21,59%
COc1ccccc1CC(=O)NNS(=O)(=O)c1ccc([N+](=O)[O-])cc1,39%
CC(=O)c1c(C)oc2ccc(N(C(C)=O)S(=O)(=O)c3cccc4cccnc34)cc12,76%
c1cc2c(cc1C1=NNC(=NC3CC3)SC1)OCCO2,14µM*
Cc1ccc(/C=N/N(Cc2ccccc2)c2ccccc2)o1,64%
C/C(=N/NC(=O)c1cccs1)c1c(C)[nH]n(-c2nc3ccccc3s2)c1=O,14µM*
O=C(O)c1cc(NC(=O)c2cccc(C(=O)Nc3cc(C(=O)O)cc(C(=O)O)c3)c2)cc(C(=O)O)c1,13µM*
